Assay results taken from the supplement of paper PMC10849652.
Of roughly 8,800 targets only a part is listed; those with a hit were picked by preference. About 0.5% of all pairs of compound and target were hits. A number with no mark means an inactive call.

Tests used:
Experiment in all cases: log2 fold change, soluble protein after heating vs DMSO (PISA); higher = thermal stabilisation; K562 lysate, 10 uM; active = over 0.2 and 3.5 SD of the protein, either way, in both replicates (recomputed)
lapatinib = compound: CS(=O)(=O)CCNCc1ccc(-c2ccc3ncnc(Nc4ccc(OCc5cccc(F)c5)c(Cl)c4)c3c2)o1 [lapatinib]
Method in brief: (§1)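 Pellets of K562 cells were dounce-homogenised in PBS pH 7.4 with 1 mM MgCl2, and the crude extract was held at 1 mg/mL protein for a 30 min treatment with 10 μM compound. Aliquots were heated for 3 min over 48°C-58°C and pooled before NP-40 was added to 0.5% at 4°C. The supernatant from 21,000xg for 90 min was quantified by TMTpro 16plex LC-MS/MS with channel sums equalised. Values are reported from duplicates as log-two fold change in thermal stability relative to solvent controls.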

pictilisib = compound: CS(=O)(=O)N1CCN(Cc2cc3nc(-c4cccc5[nH]ncc45)nc(N4CCOCC4)c3s2)CC1 [pictilisib]
Method in brief: as §1

crizotinib = compound: C[C@@H](Oc1cc(-c2cnn(C3CCNCC3)c2)cnc1N)c1c(Cl)ccc(F)c1Cl [crizotinib]
Method in brief: as §1

[1] = compound: C[C@H](C1=CC=C(C=C1)C(=O)NC2=C3C=CNC3=NC=C2)N
Method in brief: as §1

duvelisib = compound: C[C@H](Nc1ncnc2nc[nH]c12)c1cc2cccc(Cl)c2c(=O)n1-c1ccccc1 [duvelisib]
Method in brief: as §1

gandotinib = compound: Cc1cc(Nc2cc(CN3CCOCC3)c3nc(C)c(Cc4ccc(Cl)cc4F)n3n2)n[nH]1 [gandotinib]
Method in brief: as §1

tozasertib = compound: Cc1cc(Nc2cc(N3CCN(C)CC3)nc(Sc3ccc(NC(=O)C4CC4)cc3)n2)n[nH]1 [tozasertib]
Method in brief: as §1

doramapimod = compound: Cc1ccc(-n2nc(C(C)(C)C)cc2NC(=O)Nc2ccc(OCCN3CCOCC3)c3ccccc23)cc1 [doramapimod]
Method in brief: as §1

bafetinib = compound: Cc1ccc(NC(=O)c2ccc(CN3CC[C@H](N(C)C)C3)c(C(F)(F)F)c2)cc1Nc1nccc(-c2cncnc2)n1 [bafetinib]
Method in brief: as §1

[2] = compound: Cc1cccc(CC(=O)N2CCc3c2ccc(-c2cn(C)c4ncnc(N)c24)c3F)n1
Method in brief: as §1

nilotinib = compound: Cc1cn(-c2cc(NC(=O)c3ccc(C)c(Nc4nccc(-c5cccnc5)n4)c3)cc(C(F)(F)F)c2)cn1 [nilotinib]
Method in brief: as §1

[3] = compound: Cc1nc(Nc2n[nH]c3c2CN(C(=O)N[C@H](CN(C)C)c2ccccc2)C3(C)C)c2sccc2n1
Method in brief: as §1

dasatinib = compound: Cc1nc(Nc2ncc(C(=O)Nc3c(C)cccc3Cl)s2)cc(N2CCN(CCO)CC2)n1 [dasatinib]
Method in brief: as §1

[4] = compound: Cc1ncc(-c2ccnc(Nc3ccc(S(C)(=O)=O)cc3)n2)n1C(C)C
Method in brief: as §1

[5] = compound: Cn1cc(-c2ccc3c(c2)CCN3C(=O)Cc2cccc(C(F)(F)F)c2)c2c(N)ncnc21
Method in brief: as §1

quisinostat = compound: Cn1cc(CNCC2CCN(c3ncc(C(=O)NO)cn3)CC2)c2ccccc21 [quisinostat]
Method in brief: as §1

tipifarnib = compound: Cn1cncc1[C@@](N)(c1ccc(Cl)cc1)c1ccc2c(c1)c(-c1cccc(Cl)c1)cc(=O)n2C [tipifarnib]
Method in brief: as §1

[6] = compound: NC(=O)Nc1cc(-c2cccc(F)c2)sc1C(=O)N[C@H]1CCCNC1
Method in brief: as §1

[7] = compound: NC(=O)c1cnc(N[C@@H]2CCCC[C@@H]2N)nc1Nc1cccc(-n2nccn2)c1
Method in brief: as §1

[8] = compound: NC1(c2ccc(-c3nc4ccn5c(=O)[nH]nc5c4cc3-c3ccccc3)cc2)CCC1
Method in brief: as §1

Sequence of UniProt Q86VV8 (Q86VV8 whole entry, looked up): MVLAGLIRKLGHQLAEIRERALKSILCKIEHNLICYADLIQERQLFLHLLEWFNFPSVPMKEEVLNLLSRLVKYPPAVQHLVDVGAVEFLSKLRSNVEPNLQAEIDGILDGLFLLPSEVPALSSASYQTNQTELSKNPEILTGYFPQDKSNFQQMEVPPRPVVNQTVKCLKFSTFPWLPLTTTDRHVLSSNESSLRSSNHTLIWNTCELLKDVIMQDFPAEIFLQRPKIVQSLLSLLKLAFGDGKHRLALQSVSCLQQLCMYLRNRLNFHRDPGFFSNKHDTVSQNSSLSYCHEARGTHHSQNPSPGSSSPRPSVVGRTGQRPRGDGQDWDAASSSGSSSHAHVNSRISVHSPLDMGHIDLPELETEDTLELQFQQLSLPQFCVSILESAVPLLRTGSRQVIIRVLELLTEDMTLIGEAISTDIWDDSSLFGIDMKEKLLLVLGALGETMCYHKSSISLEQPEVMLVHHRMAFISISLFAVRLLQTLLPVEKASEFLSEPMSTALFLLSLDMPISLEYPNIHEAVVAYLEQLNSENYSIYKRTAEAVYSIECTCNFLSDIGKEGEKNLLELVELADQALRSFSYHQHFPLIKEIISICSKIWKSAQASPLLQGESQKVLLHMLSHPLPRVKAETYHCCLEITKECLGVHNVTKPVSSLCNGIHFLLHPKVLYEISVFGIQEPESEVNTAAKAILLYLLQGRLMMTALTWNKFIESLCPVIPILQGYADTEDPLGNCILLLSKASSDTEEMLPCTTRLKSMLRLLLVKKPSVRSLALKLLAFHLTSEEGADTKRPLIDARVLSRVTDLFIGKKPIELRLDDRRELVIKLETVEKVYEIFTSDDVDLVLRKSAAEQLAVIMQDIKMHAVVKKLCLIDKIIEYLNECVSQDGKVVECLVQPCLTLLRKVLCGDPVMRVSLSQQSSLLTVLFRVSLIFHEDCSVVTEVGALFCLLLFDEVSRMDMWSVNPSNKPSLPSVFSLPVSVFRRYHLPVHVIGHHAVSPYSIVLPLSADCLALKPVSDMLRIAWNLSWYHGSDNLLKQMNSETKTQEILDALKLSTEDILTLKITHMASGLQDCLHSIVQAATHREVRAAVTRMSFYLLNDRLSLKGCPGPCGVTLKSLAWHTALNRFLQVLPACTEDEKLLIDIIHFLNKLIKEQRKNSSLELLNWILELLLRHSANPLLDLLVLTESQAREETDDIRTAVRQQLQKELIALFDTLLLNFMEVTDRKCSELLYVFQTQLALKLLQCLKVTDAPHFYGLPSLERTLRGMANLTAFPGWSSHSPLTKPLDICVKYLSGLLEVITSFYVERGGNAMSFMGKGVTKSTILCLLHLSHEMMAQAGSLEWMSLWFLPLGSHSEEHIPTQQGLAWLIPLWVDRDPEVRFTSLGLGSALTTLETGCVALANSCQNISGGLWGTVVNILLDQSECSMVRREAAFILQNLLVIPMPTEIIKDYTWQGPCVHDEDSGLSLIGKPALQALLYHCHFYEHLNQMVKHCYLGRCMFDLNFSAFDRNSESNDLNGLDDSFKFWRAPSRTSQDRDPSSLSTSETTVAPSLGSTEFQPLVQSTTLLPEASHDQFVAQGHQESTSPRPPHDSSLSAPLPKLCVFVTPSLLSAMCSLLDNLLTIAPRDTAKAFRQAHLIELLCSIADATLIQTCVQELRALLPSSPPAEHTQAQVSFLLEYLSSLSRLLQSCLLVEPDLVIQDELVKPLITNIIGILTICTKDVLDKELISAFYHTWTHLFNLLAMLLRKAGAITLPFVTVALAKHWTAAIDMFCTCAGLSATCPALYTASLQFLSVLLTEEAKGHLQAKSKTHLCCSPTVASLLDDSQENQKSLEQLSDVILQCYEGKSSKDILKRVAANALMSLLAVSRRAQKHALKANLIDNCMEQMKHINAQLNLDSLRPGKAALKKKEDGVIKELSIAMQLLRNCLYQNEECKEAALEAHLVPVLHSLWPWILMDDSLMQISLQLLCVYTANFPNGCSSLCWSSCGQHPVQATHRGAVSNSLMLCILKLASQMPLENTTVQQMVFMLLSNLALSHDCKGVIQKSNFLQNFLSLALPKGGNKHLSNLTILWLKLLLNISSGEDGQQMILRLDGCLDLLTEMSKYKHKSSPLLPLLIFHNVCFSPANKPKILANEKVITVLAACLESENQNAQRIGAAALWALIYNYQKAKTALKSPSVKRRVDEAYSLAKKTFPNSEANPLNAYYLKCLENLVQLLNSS
Sequence of UniProt P23921 (P23921 whole entry, looked up): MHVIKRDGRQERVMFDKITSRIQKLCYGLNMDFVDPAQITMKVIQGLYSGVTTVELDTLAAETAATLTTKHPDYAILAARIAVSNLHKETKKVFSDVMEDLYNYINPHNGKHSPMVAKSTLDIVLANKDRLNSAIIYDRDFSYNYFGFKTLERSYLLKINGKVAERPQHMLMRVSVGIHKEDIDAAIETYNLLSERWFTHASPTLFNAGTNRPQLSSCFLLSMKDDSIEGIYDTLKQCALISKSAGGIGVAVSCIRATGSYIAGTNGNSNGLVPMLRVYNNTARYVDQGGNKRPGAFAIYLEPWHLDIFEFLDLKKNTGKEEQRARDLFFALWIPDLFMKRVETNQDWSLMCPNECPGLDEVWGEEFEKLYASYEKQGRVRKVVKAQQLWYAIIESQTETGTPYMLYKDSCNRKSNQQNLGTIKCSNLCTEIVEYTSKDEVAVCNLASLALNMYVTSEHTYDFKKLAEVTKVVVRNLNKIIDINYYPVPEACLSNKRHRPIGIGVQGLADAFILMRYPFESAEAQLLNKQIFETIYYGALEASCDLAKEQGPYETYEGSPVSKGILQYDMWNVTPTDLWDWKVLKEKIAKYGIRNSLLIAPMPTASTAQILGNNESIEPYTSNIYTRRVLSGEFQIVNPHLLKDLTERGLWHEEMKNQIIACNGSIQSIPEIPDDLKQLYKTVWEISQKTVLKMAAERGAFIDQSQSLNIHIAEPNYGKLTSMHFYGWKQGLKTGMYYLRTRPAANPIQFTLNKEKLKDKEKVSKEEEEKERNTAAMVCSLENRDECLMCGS
Sequence of UniProt Q8NC42 (Q8NC42 whole entry, looked up): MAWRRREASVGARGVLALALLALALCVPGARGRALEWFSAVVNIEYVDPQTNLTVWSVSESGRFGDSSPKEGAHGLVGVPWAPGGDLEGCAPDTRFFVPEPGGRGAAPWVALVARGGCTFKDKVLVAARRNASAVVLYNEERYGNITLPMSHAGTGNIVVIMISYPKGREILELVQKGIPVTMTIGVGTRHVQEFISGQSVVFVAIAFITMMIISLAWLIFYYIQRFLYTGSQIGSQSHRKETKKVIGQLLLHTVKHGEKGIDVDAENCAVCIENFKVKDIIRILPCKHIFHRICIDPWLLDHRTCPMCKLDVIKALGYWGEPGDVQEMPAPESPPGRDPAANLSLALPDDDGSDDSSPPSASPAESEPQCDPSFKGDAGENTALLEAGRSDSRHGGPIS
Sequence of UniProt Q8WZA2 (Q8WZA2 whole entry, looked up): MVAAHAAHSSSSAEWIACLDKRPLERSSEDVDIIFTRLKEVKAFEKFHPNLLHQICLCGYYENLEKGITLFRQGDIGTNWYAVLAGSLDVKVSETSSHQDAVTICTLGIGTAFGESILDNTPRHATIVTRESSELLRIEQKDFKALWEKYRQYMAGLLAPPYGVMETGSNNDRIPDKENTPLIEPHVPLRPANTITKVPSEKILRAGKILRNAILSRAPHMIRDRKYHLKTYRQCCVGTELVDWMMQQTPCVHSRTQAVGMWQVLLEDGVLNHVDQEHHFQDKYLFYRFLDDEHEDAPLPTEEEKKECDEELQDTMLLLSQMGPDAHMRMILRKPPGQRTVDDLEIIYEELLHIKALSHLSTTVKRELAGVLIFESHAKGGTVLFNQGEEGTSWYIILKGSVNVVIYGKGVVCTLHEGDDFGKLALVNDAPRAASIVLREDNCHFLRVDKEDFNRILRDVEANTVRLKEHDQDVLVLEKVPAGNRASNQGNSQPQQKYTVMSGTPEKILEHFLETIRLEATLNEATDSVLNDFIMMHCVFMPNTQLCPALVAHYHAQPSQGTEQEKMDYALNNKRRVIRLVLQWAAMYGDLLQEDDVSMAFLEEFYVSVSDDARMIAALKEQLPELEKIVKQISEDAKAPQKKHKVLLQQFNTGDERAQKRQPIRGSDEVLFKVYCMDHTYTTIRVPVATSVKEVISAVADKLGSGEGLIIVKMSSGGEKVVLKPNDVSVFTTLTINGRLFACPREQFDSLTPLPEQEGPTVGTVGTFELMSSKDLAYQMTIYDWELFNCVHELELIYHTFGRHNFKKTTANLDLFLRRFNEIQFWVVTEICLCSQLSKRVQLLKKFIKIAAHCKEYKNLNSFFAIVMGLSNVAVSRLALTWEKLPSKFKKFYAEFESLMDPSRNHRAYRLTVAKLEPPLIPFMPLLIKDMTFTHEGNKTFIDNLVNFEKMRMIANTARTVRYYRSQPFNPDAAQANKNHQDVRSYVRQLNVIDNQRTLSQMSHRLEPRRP
Sequence of UniProt Q99496 (Q99496 whole entry, looked up): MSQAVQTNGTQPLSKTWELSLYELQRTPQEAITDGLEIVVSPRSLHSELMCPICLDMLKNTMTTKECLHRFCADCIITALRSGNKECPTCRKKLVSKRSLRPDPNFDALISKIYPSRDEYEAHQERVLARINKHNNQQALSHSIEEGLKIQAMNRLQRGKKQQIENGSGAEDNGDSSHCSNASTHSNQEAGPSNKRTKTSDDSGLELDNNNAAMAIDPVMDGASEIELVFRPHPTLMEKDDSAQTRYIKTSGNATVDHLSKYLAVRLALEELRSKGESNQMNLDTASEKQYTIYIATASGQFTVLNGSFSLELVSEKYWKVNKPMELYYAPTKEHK
Sequence of UniProt Q9Y6D0 (Q9Y6D0 whole entry, looked up): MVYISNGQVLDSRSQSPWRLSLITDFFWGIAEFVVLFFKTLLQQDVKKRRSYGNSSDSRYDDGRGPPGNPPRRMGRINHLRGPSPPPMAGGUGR
Sequence of UniProt P60059 (P60059 whole entry, looked up): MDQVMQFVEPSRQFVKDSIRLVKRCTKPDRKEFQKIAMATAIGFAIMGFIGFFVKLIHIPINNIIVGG

Target	log2 fold change (lapatinib)	log2 fold change (pictilisib)	log2 fold change (crizotinib)	log2 fold change [1]	log2 fold change (duvelisib)	log2 fold change (gandotinib)	log2 fold change (tozasertib)	log2 fold change (doramapimod)	log2 fold change (bafetinib)	log2 fold change [2]	log2 fold change (nilotinib)	log2 fold change [3]	log2 fold change (dasatinib)	log2 fold change [4]	log2 fold change [5]	log2 fold change (quisinostat)	log2 fold change (tipifarnib)	log2 fold change [6]	log2 fold change [7]	log2 fold change [8]
SEH1L isoform 1 (UniProt Q96EE3)	-0.03	-0.009	0.01	-0.027	-0.049	0.029	0.011	0.007	-0.085	0.052	-0.009	-0.019	0.032	0.006	0.007	-0.008	-0.008	0	0.003	-0.028
RRM1 (UniProt P23921)	0.003	0.01	-0.025	-0.004	-0.052	-0.028	-0.036	-0.017	-0.018	0.001	-0.003	0.008	-0.026	0.001	0.016	-0.018	0.007	0.016	-0.002	-0.038
RBM5 (UniProt P52756)	0.029	-0.013	0.005	-0.268	-0.058	-0.015	0	0.058	-0.051	0.089	0.146	-0.085	0.073	0.028	-0.003	0.027	-0.015	0.009	0.114	0.185
RETREG2 (UniProt Q8NC44)	-0.051	-0.037	-0.074	-0.052		-0.052	0.025	-0.005	-0.141	0.122	0.363 (active)	-0.135		0.055		-0.084	-0.076	-0.016	-0.012	-0.022
RAE1 (UniProt P78406)	0.055	0.003	0.05	-0.158	-0.063	0.031	-0.071	-0.032	0.235	0.111	-0.093	0.042	0.002	0.012	0.033	0.038	-0.053	0.026	0.024	0.015
SEC61G (UniProt P60059)	-0.094	0.139	0.209	-0.331	0.105	0.46 (active)	-0.168	0.098	-0.192	0.338	-0.007	-0.061	0	0.089	-0.033	-0.045	0.134	-0.01	0.023	0.053
RAB3IL1 (UniProt Q8TBN0)	-0.002	-0.034	-0.023	0	-0.003	-0.014	-0.004	-0.012	0.006	-0.02	-0.025	-0.026	-0.048	0.041	0.017	-0.002	0.037	0.004	0.017	0.033
SCCPDH (UniProt Q8NBX0)	0.108	0.006	0.394	-0.179	0.195	0.869 (active)	-0.052	-0.102	-0.015	0.034	0.12	-0.002	0.058	0.151	-0.019	-0.058	0.049	-0.217	-0.081	0.022
RETSAT (UniProt Q6NUM9)	0.056	-0.048	-0.329	-0.159	0.039	0.167	-0.024	0.006	-0.097	0.391			-0.1		-0.058	-0.485 (active)		0.152	-0.005	-0.051
RFC5 (UniProt P40937)	0.007	-0.058	-0.056	-0.047	0.016	-0.068	0.018	0.026	-0.039	0.018	0.005	0.001	-0.06	-0.005	0.025	-0.078	-0.023	0.074	0.025	-0.02
RNF149 (UniProt Q8NC42)	0.073	-0.025	-0.006	-0.039	-0.025	-0.026		-0.099	-0.105	-0.013	0.083	0.129	-0.019	0.099	0.003	-0.019	0.087	0.038	0.156	-0.019
RPS6KA3 (UniProt P51812)	-0.089	0.223	-0.012	-0.037	-0.016	0.156	0.363	-0.057	-0.077	-0.083	-0.02	0.17	-0.065	0.039	0.031	-0.046	-0.023	0.133	0.09	0.005
RAPGEF4 (UniProt Q8WZA2)	-0.061	0.047	-0.24	-0.804 (active)	0.104	0.38	-0.088	-0.041	-0.212	0.543			-0.092		-0.061	-0.491		0.16	0.064	-0.192
ROBO2 isoform 3 (UniProt Q9HCK4)	0.02		-0.039					0.019								0.052		0.009	0.043	0.005
SELENOK (UniProt Q9Y6D0)	-0.065	-0.048		-0.543 (active)	0.082	0.52 (active)			-0.027	0.542 (active)	-0.009	-0.032	0.082	0.064	-0.032		-0.077		0.001	
RTTN (UniProt Q86VV8)	0.306	-0.034		-0.053	0.067	-0.289	-0.07		-0.032	0.203	-0.102	0.14	-0.086	-0.003	-0.161		-0.069		-0.282	0.216
RNASEH2B, A0A1B0GUE7	-0.128										-0.01	0.037		0.211			0.067		0.035	
RNF2 (UniProt Q99496)			0.087	0.484 (active)	0.031	-0.299	0.021	-0.032		-0.442 (active)	0.026	-0.047	-0.07	0.027	-0.025	0.154	-0.124	-0.015		-0.05
